About 4,700 (1.3%) of roughly 370,000 compounds were called active.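 How the source made its calls: active means inhibition above the plate cutoff, the mean of all test compounds on that plate plus 3 SD (cut at about 35% in these data); inactive means the rest.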 Many of the other results were omitted from the sample, so actives are more common in it than they were.
Experiment: binders of r(CAG) RNA repeats, primary screen, biochemical, fluorescence (AID 651821);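 further: 0% = DMSO alone and 100% = 100 µM mitoxantrone as full dye displacement; higher means more dye released from RNA so lower well fluorescence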
Conditions: r(CAG) RNA repeat, TO-PRO-1 dye displacement fluorescence; at 3 µM; active compounds read high
With `CC1(C(=O)NS(=O)(=O)Cc2cccc(Cl)c2)CCN1C(=O)Cc1ccc(Cl)cc1Cl` (stereo not drawn) the inhibition was 42.9% (active).
With `Nc1[nH]c(/C=C2/CCCCC2n2[nH]c(=O)n(-c3ccccc3)c2=O)c(Cc2ccccc2)[n+]1Cc1ccccc1` (stereo not drawn) the inhibition was 8.51% (inactive).
With `CCOC(=O)[C@]12CCCC3=C1N(CCC3)C(=O)[C@@H](CC(=O)NCC13CC4CC(CC(C4)C1)C3)C2` the inhibition was -1.58% (inactive).
For `COc1cccc(CSc2nnc(-c3cccnc3)n2Cc2ccccc2)c1`, the inhibition was 3.2% (inactive).
In the case of `C/C=C/C(=O)OCC(=O)Nc1ccc(F)cc1Cl`, the inhibition is reported as 4.85% (inactive).
In the case of `Cc1ccc(-n2c(SCC(=O)Nc3ccc(S(=O)(=O)Nc4nccs4)cc3)nnc2-c2ccccn2)cc1`, the inhibition is reported as 69.8% (active).
In the case of `COc1ccc(C(C(=O)NCc2ccccc2)n2c(=O)c(-c3ccccc3)nc3ccccc32)cc1` (stereo not drawn), the inhibition is reported as 7.82% (inactive).
In the case of `O=C(CSc1nc2ccccc2nc1N1CCCCC1)N1CCN(S(=O)(=O)c2cccc([N+](=O)[O-])c2)CC1`, the inhibition is reported as 12% (inactive).
For `C#CCN([C@H](C(=O)OC)C(C)CC)S(=O)(=O)c1ccccc1Br` (stereo partly drawn), the inhibition was -1.79% (inactive).
With `COC(=O)c1ccc(NC(=O)CSc2nc(N)c(NC(=O)c3ccc(Br)o3)c(=O)[nH]2)cc1` the inhibition was 8.43% (inactive).
With `Cc1c(-c2ccccc2)n[nH]c1C(=O)N=Nc1c(O)[nH]c2ccccc12` the inhibition was 36.8% (active).
In the case of `O=C(CSc1nnc(-c2ccncc2)n1-c1ccc(Cl)cc1)Nc1ccc(C(=O)O)cc1`, the inhibition is reported as 3.19% (inactive).
For `CCc1ccc(-n2c(=S)sc3c(=O)n(-c4ccccc4OC)c(=S)[nH]c32)cc1`, the inhibition was 9% (inactive).
With `C[C@H]1CN([C@@H](C)CO)C(=O)CCCn2nncc2CO[C@@H]1CN(C)Cc1ccc(Oc2ccccc2)cc1` the inhibition was 1.78% (inactive).
For `Cc1ccccc1CS(=O)(=O)Cc1ccc(C(=O)Nc2ccc(Cl)cc2)o1`, the inhibition was 6.61% (inactive).
For `COC(=O)C1=C(C)N(Cc2ccc(F)cc2)C(=S)NC1c1cccc(Cl)c1` (stereo not drawn), the inhibition was 3.4% (inactive).
For `CCOC(=O)c1c(-c2ccc(-c3ccccc3)cc2)csc1NC(=O)CCC(=O)O`, the inhibition was 43.3% (active).
In the case of `CC(=O)Nc1ccc(-c2csc(NC(=O)Nc3ccccc3)n2)cc1`, the inhibition is reported as 53.7% (active).
With `CC1(C(=O)NS(=O)(=O)c2ccc(C#N)cc2)CCN1C(=O)CC1CCCC1` (stereo not drawn) the inhibition was 1.94% (inactive).
With `COc1cc(NC(=O)C2CCCN(S(=O)(=O)c3ccc(C(C)(C)C)cc3)C2)cc(OC)c1` (stereo not drawn) the inhibition was 9.76% (inactive).
For `COC(=O)[C@]12C[C@H](CC(=O)N3CCN(C(=O)C4CC4)CC3)C(=O)N(Cc3ccc4c(c3)OCO4)C1=C[C@H](C(C)(C)C)O[C@@H]2C`, the inhibition was 1.7% (inactive).
For `CCOC(=O)c1c(NC(=O)CN2C(=O)NC3(CCC(C)CC3)C2=O)sc(C)c1CC` (stereo not drawn), the inhibition was -14% (inactive).
For `CC(CCN1CCC(C(O)(c2ccccc2)c2ccccc2)CC1)Oc1ccc(Cl)cc1` (stereo not drawn), the inhibition was 1.34% (inactive).
In the case of `COc1ccccc1C(=O)Nc1nc2nc(-c3ccccc3)cc(=O)n2[nH]1`, the inhibition is reported as 7.94% (inactive).
For `COC(=O)[C@]12C[C@H](CC(=O)NCc3cccc(C(F)(F)F)c3)C(=O)N(Cc3ccc4c(c3)OCO4)C1=C[C@H](COCc1ccccc1)O[C@@H]2C`, the inhibition was 7.43% (inactive).
With `CN(CCc1ccccc1)C(=O)Cn1nc(-c2ccccc2)ccc1=O` the inhibition was -2.33% (inactive).
In the case of `CCCC(=O)N1CCC1(C)C(=O)NS(=O)(=O)c1ccc(Cl)cc1` (stereo not drawn), the inhibition is reported as 3.6% (inactive).
For `O=C(NCC1(N2CCCCC2)CCCCC1)c1cccc(S(=O)(=O)Nc2ccccc2Cl)c1`, the inhibition was 16.6% (inactive).
In the case of `Clc1cccc2c1C1CC2CCN1Cc1ccccc1` (stereo not drawn), the inhibition is reported as 1.58% (inactive).
For `N#Cc1ccc(C(C(=O)NCc2ccccc2)n2c(=O)c(-c3ccco3)nc3ccccc32)cc1` (stereo not drawn), the inhibition was 38.9% (active).
In the case of `O=C(Nc1ccc(S(=O)(=O)Nc2nccs2)cc1)c1cccc(S(=O)(=O)N2CCOCC2)c1`, the inhibition is reported as 34.7% (active).
With `COC(=O)C1=C(C)N(Cc2cccc(C(F)(F)F)c2)C(=NCc2ccccc2)NC1c1ccc(Cl)cc1` (stereo not drawn) the inhibition was 6.45% (inactive).
With `Cc1ccc(Cc2nnc(SCC(=O)Nc3ccc(C)cc3C)[nH]c2=O)cc1` the inhibition was 10.1% (inactive).
In the case of `O=S1(=O)CC(N2CCN(CCO)CC2)CN1Cc1cn(Cc2cccc(Cl)c2)nn1` (stereo not drawn), the inhibition is reported as 1.81% (inactive).
With `CCC(CO)Nc1cccc2c1S(=O)(=O)N(Cc1cn(Cc3ccccc3C(F)(F)F)nn1)Cc1ccccc1O2` (stereo not drawn) the inhibition was 7.47% (inactive).
In the case of `COC(=O)C1CN(CC(C)C)CCS(=O)(=O)N1Cc1ccc(F)cc1` (stereo not drawn), the inhibition is reported as -0.73% (inactive).
For `Cc1ccc(NC(=O)N2c3ccccc3SC2c2ccco2)c(C)c1` (stereo not drawn), the inhibition was 5.91% (inactive).
For `C[C@@H]1CN([C@H](C)CO)C(=O)CCCn2cc(nn2)CO[C@H]1CN(C)C(=O)Nc1ccc(N2CCCCC2)cc1`, the inhibition was 9.11% (inactive).
For `CC(C)Nc1nnc(SCC(=O)c2c[nH]c3ccccc23)s1`, the inhibition was 3.39% (inactive).
For `COc1cccc(/C=N/Nc2ccc(S(=O)(=O)Nc3ccccc3C(=O)O)cc2[N+](=O)[O-])c1O`, the inhibition was 93.8% (active).
In the case of `Cc1csc(CN(C)C(=O)CC2C(=O)NCCN2CC(C)(C)C)n1` (stereo not drawn), the inhibition is reported as -3.94% (inactive).
For `CSc1ccc(C=Nn2c(-c3ccc(F)cc3)n[nH]c2=S)cc1`, the inhibition was 45.4% (active).
For `COC(=O)c1cccc(N(C(=O)c2ccco2)C(C(=O)NC2CCCC2)c2ccco2)c1` (stereo not drawn), the inhibition was -6.24% (inactive).
